Results as given in PubChem BioAssay (Tox21).
A number with no mark means an inactive call. Records with an inconclusive call do not appear. Entries that show only a call come without a potency. Active and inactive are the calls of the source. Unless noted, calls come from the whole dose curve.

Experiments:
[1] = Nuclear factor erythroid 2-related factor 2/antioxidant responsive element (Nrf2/ARE) small molecule agonists: qHTS cell viability counter screen in human keratinocytes (AID 1919968; active = well fitted curve in the direction sought with a large enough effect in the repeat runs; an effect the other way counts as inactive or inconclusive; note: nearly all actives have a fitted effect of over 55% in size)
Method in brief: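 Parallel cytotoxicity read: KeratinoSens HaCaT cells, compound treatment 23 h, viability by CellTiter-Fluor fluorescence 1 h post-reagent.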

[2] = Nuclear factor erythroid 2-related factor 2/antioxidant responsive element (Nrf2/ARE) small molecule agonists: luciferase reporter gene qHTS assay in human keratinocytes (AID 1919969); note: nearly all actives have a fitted effect of over 35% in size; note: potency is the fitted concentration of half-maximal effect
[3] = molecular target: Gonadotropin-releasing hormone receptor (Homo sapiens) (UniProt P30968); experiment: Human gonadotropin-releasing hormone receptor (GnRHR) small molecule agonists, calcium flux assay in GnRHR-HEK293 cells (AID 1920063); note: nearly all actives have a fitted effect of over 35% in size
Sequence of Gonadotropin-releasing hormone receptor (Homo sapiens) (P30968 whole entry, looked up): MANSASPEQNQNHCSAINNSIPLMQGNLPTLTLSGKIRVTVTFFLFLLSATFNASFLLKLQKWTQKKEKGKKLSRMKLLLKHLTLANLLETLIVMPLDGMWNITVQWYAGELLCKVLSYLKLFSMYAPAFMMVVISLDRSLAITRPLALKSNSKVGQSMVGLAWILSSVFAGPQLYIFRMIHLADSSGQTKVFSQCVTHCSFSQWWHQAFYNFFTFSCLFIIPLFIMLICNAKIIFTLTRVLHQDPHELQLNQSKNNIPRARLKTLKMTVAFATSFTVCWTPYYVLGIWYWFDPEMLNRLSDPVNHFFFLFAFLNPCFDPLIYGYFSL
Method in brief: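 Calcium flux, agonist mode, human GnRHR stably integrated in HEK293; dye 1 h at 37 C before compound; Ex/Em=480/540 kinetic read, 3 min; 15 concentrations, triplicate.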

[4] = molecular target: KiSS-1 receptor (Homo sapiens) (UniProt Q969F8); experiment: Human kisspeptin (KISS1R) small molecule agonists, calcium flux assay in KISS1R-HEK293 cells (AID 1920064; active = well fitted curve in the direction sought with a large enough effect in the repeat runs; an effect the other way counts as inactive or inconclusive)
Sequence of KiSS-1 receptor (Homo sapiens) (Q969F8 whole entry, looked up): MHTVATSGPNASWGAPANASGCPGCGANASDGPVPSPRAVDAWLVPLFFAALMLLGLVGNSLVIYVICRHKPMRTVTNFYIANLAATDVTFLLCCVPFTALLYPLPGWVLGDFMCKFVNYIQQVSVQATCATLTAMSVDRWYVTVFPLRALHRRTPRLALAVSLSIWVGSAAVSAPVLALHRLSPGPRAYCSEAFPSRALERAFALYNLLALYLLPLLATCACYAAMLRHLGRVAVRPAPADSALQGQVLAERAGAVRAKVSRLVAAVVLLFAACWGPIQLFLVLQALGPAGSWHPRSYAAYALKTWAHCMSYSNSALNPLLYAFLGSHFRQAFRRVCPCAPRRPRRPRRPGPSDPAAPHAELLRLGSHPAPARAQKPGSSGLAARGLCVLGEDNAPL
Method in brief: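 Triplicate 15-concentration series were applied to dye-loaded human KISS1R HEK293 cells, and agonist-evoked calcium fluorescence was captured for 3 min.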

[5] = G protein-coupled receptor (GPCR) small molecule agonists, calcium flux assay: HEK293 wild type cell line counter screen (AID 1920065)
Method in brief: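 Non-specific calcium responders were flagged by adding DMSO-dissolved compounds to dye-loaded cells and reading 480/540 nm fluorescence each second for 3 min; ATP served as positive control.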

[6] = p53 small molecule agonists, cell-based qHTS assay with human liver microsomes (AID 1963577);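 note: p53 response element beta-lactamase reporter cells with liver microsomes plus NADPH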
Method in brief: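 Metabolically competent format: test substances, human liver microsomes and NADPH (both 0.5 mg/mL final) incubated with p53RE-bla cells 16 h at 37 C. Beta-lactamase reporter signal then quantified by fluorescence.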

[7] = p53 small molecule agonists, cell-based qHTS assay with rat liver microsomes (AID 1963578)
Method in brief: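 Each plate received p53RE-bla cells, then compound, then rat liver microsomes and NADPH (both 0.5 mg/mL final). Plates were held 16 h at 37 C, and beta-lactamase activity was detected with LiveBLAzer over 2 h.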

[8] = p53 small molecule agonists, cell-based qHTS assay with human liver microsomes: qHTS cell viability counter screen (AID 1963579); note: nearly all actives have a fitted effect of over 45% in size
Method in brief: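 Tox21 library compounds, delivered from DMSO stocks, were tested on p53RE-bla cells together with 0.5 mg/mL human liver microsomes and 0.5 mg/mL NADPH (final) over 16 h at 37 C; CellTiter-Glo luminescence served as the cytotoxicity measure.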

[9] = p53 small molecule agonists, cell-based qHTS assay with rat liver microsomes: qHTS cell viability counter screen (AID 1963580); note: nearly all actives have a fitted effect of over 45% in size
Method in brief: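 Cytotoxicity counter screen: intracellular ATP read by CellTiter-Glo luminescence in the p53 reporter wells. HCT-116 p53RE-bla cells were treated for 16 h at 37 C alongside rat liver microsomes and NADPH, each 0.5 mg/mL final.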

[10] = p53 small molecule agonists, cell-based qHTS assay: qHTS cell viability counter screen (AID 1963581); note: nearly all actives have a fitted effect of over 45% in size
Method in brief: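 Multiplexed with the reporter read, a CellTiter-Glo step (30 min, room temperature) gauges ATP-based viability of HCT-116 p53RE-bla cells after 16 h compound incubation at 37 C.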

[11] = p53 small molecule agonists, cell-based qHTS assay (AID 1963582; active = well fitted activation curve with a large enough effect in the signal ratio in the repeat runs, not every such curve was filed as active; the % refers to the signal ratio)
Method in brief: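 Beta-lactamase reporter cells (p53RE-bla) treated with compounds for 16 h at 37 C; FRET substrate, 2 h, room temperature; fluorescence intensity.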

[12] = molecular target: 5-hydroxytryptamine receptor 2A (Homo sapiens) (UniProt P28223); experiment: 5-hydroxytryptamine receptor 2A (HTR2A) small molecule antagonists, cell-based qHTS assay (AID 1963586); note: nearly all actives have a fitted effect of over 45% in size
Sequence of 5-hydroxytryptamine receptor 2A (Homo sapiens) (P28223 whole entry, looked up): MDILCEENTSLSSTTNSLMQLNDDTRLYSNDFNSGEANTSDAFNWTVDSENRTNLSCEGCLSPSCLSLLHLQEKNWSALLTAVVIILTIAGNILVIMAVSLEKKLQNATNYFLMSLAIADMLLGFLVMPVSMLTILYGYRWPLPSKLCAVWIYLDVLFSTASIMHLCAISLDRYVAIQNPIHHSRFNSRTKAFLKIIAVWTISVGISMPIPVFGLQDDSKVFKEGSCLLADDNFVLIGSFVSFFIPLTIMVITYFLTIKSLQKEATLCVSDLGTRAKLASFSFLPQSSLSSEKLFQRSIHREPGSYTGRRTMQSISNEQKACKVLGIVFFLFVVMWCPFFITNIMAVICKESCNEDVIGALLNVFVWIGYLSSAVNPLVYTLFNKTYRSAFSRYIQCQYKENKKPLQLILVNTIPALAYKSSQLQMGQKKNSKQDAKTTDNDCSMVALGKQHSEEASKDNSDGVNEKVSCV
Method in brief: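 CHO cells stably expressing human HTR2A were plated for 18 h at 37 C, then loaded with calcium dye for 1 h. Compounds were preincubated 5 min at room temperature before DOI (4 nM solution) was added. Kinetic fluorescence was read for 3 min.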

[13] = molecular target: 5-hydroxytryptamine receptor 2A (Homo sapiens) (UniProt P28223); experiment: 5-hydroxytryptamine receptor 2A (HTR2A) small molecule agonists, cell-based qHTS assay (AID 1963587); note: nearly all actives have a fitted effect of over 30% in size
Method in brief: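 Kinetic calcium-flux fluorescence (2 min, 1 sec intervals) after compound addition in agonist mode. HTR2A-CHO cells were cultured 18 h, then dye-loaded 1 h at 37 C.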

[14] = molecular target: Muscarinic acetylcholine receptor M1 (Homo sapiens) (UniProt P11229); experiment: Cholinergic receptor muscarinic 1 (CHRM1) small molecule antagonists, cell-based qHTS assay (AID 1963588); note: nearly all actives have a fitted effect of over 40% in size
Sequence of Muscarinic acetylcholine receptor M1 (Homo sapiens) (P11229 whole entry, looked up): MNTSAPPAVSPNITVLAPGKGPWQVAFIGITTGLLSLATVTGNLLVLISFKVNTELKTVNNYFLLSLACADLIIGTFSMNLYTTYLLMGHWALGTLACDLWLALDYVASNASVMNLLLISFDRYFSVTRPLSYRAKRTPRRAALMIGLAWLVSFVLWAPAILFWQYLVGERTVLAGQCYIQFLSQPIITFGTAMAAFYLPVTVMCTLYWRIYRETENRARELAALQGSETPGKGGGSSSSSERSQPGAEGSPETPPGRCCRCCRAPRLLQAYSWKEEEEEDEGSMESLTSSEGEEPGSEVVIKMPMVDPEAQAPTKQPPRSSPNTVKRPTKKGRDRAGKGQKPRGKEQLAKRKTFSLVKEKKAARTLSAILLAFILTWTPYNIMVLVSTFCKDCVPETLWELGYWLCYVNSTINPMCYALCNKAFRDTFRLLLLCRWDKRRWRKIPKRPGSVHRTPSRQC
Method in brief: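 Compounds were tested at 15 concentrations in three independent runs. Dye-loaded CHRM1-CHO cells were exposed 5 min at room temperature before stimulation by acetylcholine added at 50nM. Intracellular calcium was read kinetically on FDSS for 3 min.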

[15] = molecular target: Muscarinic acetylcholine receptor M1 (Homo sapiens) (UniProt P11229); experiment: Cholinergic receptor muscarinic 1 (CHRM1) small molecule agonists, cell-based qHTS assay (AID 1963589); note: nearly all actives have a fitted effect of over 35% in size
Method in brief: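 qHTS, 15-point titration, 3 independent runs: compounds pin-transferred onto dye-loaded CHRM1-CHO cells (human M1), calcium fluorescence followed every second to detect agonism.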

[16] = cAMP Responsive Elements (CRE) small molecule agonists, cell-based qHTS assay (AID 1963590)
Method in brief: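 Quantitative HTS for CRE agonists: HEK 293T CRE-bla cells, overnight plating, 3 h compound incubation at 37 C/5% CO2, then 2 h room-temperature LiveBLAzer B/G FRET substrate loading.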

[17] = cAMP Responsive Elements (CRE) small molecule antagonists, cell-based qHTS assay (AID 1963591; active = well fitted inhibition curve with a large enough effect in the signal ratio in the repeat runs, not every such curve was filed as active; the % refers to the signal ratio)
Method in brief: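 Fluorescence intensity from cleaved LiveBLAzer B/G substrate (2 h, room temperature) quantified CRE-bla activity in HEK 293T cells exposed 3 h to compound with 0.25 uM final NKH477.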

[18] = molecular target: Beta-2 adrenergic receptor (Homo sapiens) (UniProt P07550); experiment: Adrenergic beta2 receptor (ADRB2) small molecule antagonists, cell-based qHTS assay (AID 1963592); note: series mostly up to about 92 µM; nearly all actives have a fitted effect of over 50% in size
Sequence of Beta-2 adrenergic receptor (Homo sapiens) (P07550 whole entry, looked up): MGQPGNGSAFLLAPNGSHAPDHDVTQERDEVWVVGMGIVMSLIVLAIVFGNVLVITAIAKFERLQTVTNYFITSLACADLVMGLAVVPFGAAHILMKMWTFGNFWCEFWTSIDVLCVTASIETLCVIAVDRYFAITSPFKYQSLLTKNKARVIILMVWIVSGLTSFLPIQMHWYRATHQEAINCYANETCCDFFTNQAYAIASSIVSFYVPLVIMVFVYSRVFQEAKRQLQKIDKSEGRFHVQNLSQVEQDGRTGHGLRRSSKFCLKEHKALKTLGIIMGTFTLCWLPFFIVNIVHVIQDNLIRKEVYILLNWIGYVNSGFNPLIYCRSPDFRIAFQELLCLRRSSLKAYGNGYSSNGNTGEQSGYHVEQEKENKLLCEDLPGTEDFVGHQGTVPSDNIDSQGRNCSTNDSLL
Method in brief: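 Assay format: CHO-ADRB2 cells, 18-20hr seeding at 37C/5% CO2, then compound plus 1nM isoproterenol agonist mix for 0.5hr RT. Homogeneous time-resolved fluorescence cAMP detection after 1hr, expressed as 665/615 nm ratio.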

[19] = molecular target: D(2) dopamine receptor (Homo sapiens) (UniProt P14416); experiment: Dopamine D2 receptor (DRD2) small molecule agonists, cell-based qHTS assay (AID 1963594); note: nearly all actives have a fitted effect of over 35% in size
Sequence of D(2) dopamine receptor (Homo sapiens) (P14416 whole entry, looked up): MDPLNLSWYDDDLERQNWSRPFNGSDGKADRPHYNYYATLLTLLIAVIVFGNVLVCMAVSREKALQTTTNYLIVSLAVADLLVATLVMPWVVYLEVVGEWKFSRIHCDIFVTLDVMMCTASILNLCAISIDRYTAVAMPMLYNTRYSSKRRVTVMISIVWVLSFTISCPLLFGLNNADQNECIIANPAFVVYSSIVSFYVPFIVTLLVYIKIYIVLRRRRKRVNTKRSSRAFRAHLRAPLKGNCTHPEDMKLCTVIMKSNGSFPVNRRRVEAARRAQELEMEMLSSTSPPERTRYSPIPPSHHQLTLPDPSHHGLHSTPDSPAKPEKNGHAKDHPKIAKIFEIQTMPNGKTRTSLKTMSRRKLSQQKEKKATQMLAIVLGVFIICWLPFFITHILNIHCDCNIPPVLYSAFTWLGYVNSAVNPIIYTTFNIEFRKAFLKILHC
Method in brief: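 cAMP accumulation in DRD2-HEK293 cells measured by HTRF after 1 h detection; compounds added 10 min before NKH477 (200nM […]) forskolin-analogue stimulation, 30 min at room temperature, with Ro20-1724 present at 0.1 mM final.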

[20] = molecular target: D(2) dopamine receptor (Homo sapiens) (UniProt P14416); experiment: Dopamine D2 receptor (DRD2) small molecule antagonists, cell-based qHTS assay (AID 1963595; active = well fitted inhibition curve with a large enough effect in the signal ratio in the repeat runs, with a control signal flat; the % refers to the signal ratio)
Method in brief: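 DRD2-HEK293; 0.1 mM Ro20-1724; cpd 10 min RT; NKH477 200 nM + quinpirole 12 nM, 30 min RT; HTRF cAMP (cAMP-d2/anti-cAMP cryptate), 665/620 nm ratio after 1 h.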

Row | SMILES | Potency [1] | Potency [2] | Potency [3] | Potency [4] | Potency [5] | Potency [6] | Potency [7] | Potency [8] | Potency [9] | Potency [10] | Potency [11] | Potency [12] | Potency [13] | Potency [14] | Potency [15] | Potency [16] | Potency [17] | Potency [18] | Potency [19] | Potency [20]
1 | COc1cc2c(Nc3ccc(Br)cc3F)ncnc2cc1OCC1CCN(C)CC1 | inactive | inactive | inactive | inactive | inactive | inactive | inactive | inactive | inactive | inactive | inactive | inactive | inactive | inactive | inactive | inactive | inactive | inactive | inactive | inactive
2 | O=C(Cl)c1ccc(C(=O)Cl)cc1 | inactive | inactive | inactive | inactive | inactive | inactive | inactive | inactive | inactive | inactive | inactive | inactive | inactive | inactive | inactive | inactive | inactive | inactive | inactive | inactive
3 | Cc1c(N)cccc1C(F)(F)F | inactive | inactive | inactive | inactive | inactive | inactive | inactive | inactive | inactive | inactive | inactive | inactive | inactive | inactive | inactive | inactive | inactive | inactive | inactive | inactive
4 | CCOC(=O)c1ccc(C)cc1 | inactive | inactive | inactive | inactive | inactive | inactive | inactive | inactive | inactive | inactive | inactive | inactive | inactive | inactive | inactive | inactive | inactive | inactive | inactive | –
5 | COCC(C)OC(C)=O (configuration not stated) | inactive | inactive | inactive | inactive | inactive | inactive | inactive | inactive | inactive | inactive | inactive | inactive | inactive | inactive | inactive | inactive | inactive | inactive | inactive | inactive
6 | COc1cc(/C=C/C(=O)O[C@H]2CC[C@]34C[C@]35CC[C@]3(C)[C@@H]([C@H](C)CCC=C(C)C)CC[C@@]3(C)[C@@H]5CC[C@H]4C2(C)C)ccc1O | inactive | inactive | inactive | inactive | inactive | inactive | inactive | inactive | inactive | inactive | inactive | inactive | inactive | inactive | inactive | inactive | inactive | inactive | inactive | inactive
7 | CC(C)CC(=O)OCc1ccccc1 | inactive | inactive | inactive | inactive | inactive | inactive | inactive | inactive | inactive | inactive | inactive | inactive | inactive | inactive | inactive | inactive | inactive | inactive | inactive | inactive
8 | CCCC(=O)c1ccccc1 | inactive | inactive | inactive | inactive | inactive | inactive | inactive | inactive | inactive | inactive | inactive | inactive | inactive | inactive | inactive | inactive | inactive | inactive | inactive | inactive
9 | CC(=O)c1ccccc1O | inactive | inactive | inactive | inactive | inactive | inactive | inactive | inactive | inactive | inactive | inactive | inactive | inactive | inactive | inactive | inactive | inactive | inactive | inactive | inactive
10 | CCCN1CCCC[C@H]1C(=O)Nc1c(C)cccc1C | inactive | inactive | inactive | inactive | inactive | inactive | inactive | inactive | inactive | inactive | inactive | inactive | inactive | inactive | inactive | inactive | inactive | inactive | inactive | inactive
11 | Cc1cc(N)no1 | inactive | inactive | inactive | inactive | inactive | inactive | inactive | inactive | inactive | inactive | inactive | inactive | inactive | inactive | inactive | inactive | inactive | inactive | inactive | inactive
12 | Cc1occc1SSc1ccoc1C | inactive | 61.1 µM (active) | inactive | inactive | inactive | inactive | inactive | inactive | inactive | inactive | inactive | inactive | inactive | inactive | inactive | inactive | inactive | inactive | inactive | –
13 | Nc1cc(S(=O)(=O)O)ccc1S(=O)(=O)O | inactive | inactive | inactive | inactive | inactive | inactive | inactive | inactive | inactive | inactive | inactive | inactive | inactive | inactive | inactive | inactive | inactive | inactive | inactive | inactive
14 | NCCCN1CCN(CCCN)CC1 | inactive | inactive | inactive | inactive | inactive | inactive | inactive | inactive | inactive | inactive | inactive | inactive | inactive | inactive | inactive | inactive | inactive | inactive | inactive | –
15 | Brc1cc(Br)cc(Br)c1 | inactive | inactive | inactive | inactive | inactive | inactive | inactive | inactive | inactive | inactive | inactive | inactive | inactive | inactive | inactive | inactive | inactive | inactive | inactive | inactive
